Laboratory results as given in PubChem BioAssay (NCI).
“And” between values parts separate entries of the source, which are not always exact repeats. Equal values may be shown once. About 79,000 compounds went through this panel and 15% of them were active in at least one assay; those are over-represented in the sample as a whole. Unmarked numbers belong to inactive results. The source made the active and inactive calls. Rule as the data show it: active = growth inhibition above about 70%; inactive = the rest.

Experiment: NCI Yeast Anticancer Drug Screen. Data for the bub3 strain (AID 167)
Conditions: S. cerevisiae bub3 mutant strain, at 50.0 µM (retest, dose inferred, filed as 5.0), stronger effect = higher value
In short: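 Yeast carrying a defined mutation is treated with each compound, and growth is compared with that of vehicle-exposed cells to give inhibition.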
In the case of `c1ccc(NC2=NCCN2)nc1`, the growth inhibition is reported as 84% (active). For `C[CH2][Sn]([CH2]C)([CH2]C)[O]C(=O)CO`, the growth inhibition was 98% (active). With `CC12CCC(O)CC1CCC1C2CCC2(C)C1CC1CC(=O)OC12` (centres undefined) the growth inhibition was 98% (active). With `Nc1ccc(N=Nc2ccccc2)cc1` the growth inhibition was 43%. In the case of `C[n+]1c(/C=C/c2ccc(O)c3ncccc23)[se]c2ccccc21`, the growth inhibition is reported as 91% (active). In the case of `COC(=O)C1=C(C)N2CCSC2(C)C(C(=O)OC)C1c1cccc(Cl)c1` (centres undefined), the growth inhibition is reported as 89% (active). For `O=[N+]([O-])/C=C/c1ccccc1`, the growth inhibition was 99% (active). With `CC12CCC(O)CC1CCC1C2CCC2(C)C(C(=O)CC(O)C(F)(F)F)CCC12` (centres undefined) the growth inhibition was 57%. In the case of `CC(C)NCC(O)c1ccc(O)c(O)c1.[Pt].c1ccc([PH+](c2ccccc2)c2ccccc2)cc1.c1ccc([PH+](c2ccccc2)c2ccccc2)cc1`, the growth inhibition is reported as 98% (active). For `CCOC(=O)/C(=C\c1ccc(C(=O)OC)cc1)[Se]c1ccccc1`, the growth inhibition was 53%. With `CC/C(=C/c1ccc2c(c1)OCO2)[N+](=O)[O-]` the growth inhibition was 99% (active). In the case of `CCOC(=O)C1=C(C)NC(=O)NC1c1ccc(N(CCCl)CCCl)cc1Cl` (centres undefined), the growth inhibition is reported as 97% (active). In the case of `S=C(S)N1CCOCC1`, the growth inhibition is reported as 86% (active). `CCOC(=O)c1ccccc1N` showed a growth inhibition of 6%. In the case of `C[n+]1c(/C=C/c2ccc(O)c(O)c2)[se]c2ccccc21`, the growth inhibition is reported as 61%. With `CS(=O)(=O)[O-].CS(=O)(=O)[O-].NC1CCCCC1N.[Pt+4]` (centres undefined) the growth inhibition was 99% (active). With `COc1ccc2c(c1O)-c1cccc3c1[C@@H](C2)N(CCCl)CC3` the growth inhibition was 98% (active). `COC(=O)CC1(C(=O)O)CC2(Cl)C(Cl)=C(Cl)C1(Cl)C2(Cl)Cl` (centres undefined) gave a growth inhibition of 41%. `CCCCN(C)CC(C(C)=O)C(c1ccccc1)c1c(O)c2ccccc2oc1=O` (centres undefined) showed a growth inhibition of 15%. In the case of `O=[n+]1c2ccccc2n([O-])c2ccccc21.[Cl][Ni][Cl]`, the growth inhibition is reported as 100% (active). `COc1ccc(C(Cc2ccc(Cl)c(Cl)c2)NCCO)cc1` (centres undefined) gave a growth inhibition of 32%. `O=C(N/N=C/c1cc(Cl)cc(Cl)c1[O-])c1ccccc1O.O=C(N/N=C/c1cc(Cl)cc(Cl)c1[O-])c1ccccc1O.[Zn+2]` gave a growth inhibition of 62%. In the case of `Oc1ccc(Cl)cc1Sc1cc(Cl)ccc1O`, the growth inhibition is reported as 100% (active) and 99% (active). In the case of `O=S(=O)([O-])[O-].[OH3+].[OH3+].[OH3+].[Ru+2].c1ccccc1`, the growth inhibition is reported as 42%. For `CCCCCC(Cn1ccnc1)c1ccc(Cl)cc1Cl` (centres undefined), the growth inhibition was 99% (active). For `CC1=C(CO)C(=O)OC(C(C)C2CCC3C4CC5OC56C(O)C(N5CC5)=CC(=O)C6(C)C4CCC23C)C1` (centres undefined), the growth inhibition was 77% (active). For `CCCC[CH2][Sn]([CH2]CCCC)[CH2]CCCC.CCCC[CH2][Sn]([CH2]CCCC)[CH2]CCCC`, the growth inhibition was 100% (active). Compound `CCC[CH2][Sn]1([CH2]CCC)[O]C(=O)C(C(C)C)N=Cc2ccccc2[O]1` (centres undefined) has a growth inhibition of -4%. For `Oc1c(Cl)cc(-c2cc(Cl)c(O)c(Cl)c2)cc1Cl`, the growth inhibition was 96% (active). `CC(=O)Nc1ccc(/C=N/N=C(/N)N[N+](=O)[O-])cc1` showed a growth inhibition of -6%. In the case of `CC(Br)c1ccccc1` (centres undefined), the growth inhibition is reported as 42%. With `C[Si]1(C)CCCCC2(C1)C(=O)NC(=O)NC2=O` the growth inhibition was 13%. `CCCCCCCCCCCCCCCc1cccc(O)c1O` gave a growth inhibition of -4%. Work on `CC1(C)OC2OC3C(CN(CCCl)Cc4ccccc4)OC(c4ccccc4)OC3C2O1` (centres undefined) yielded a growth inhibition of 23%. In the case of `FC(F)(F)c1nc2ccc(SSc3ccc4nc(C(F)(F)F)[nH]c4c3)cc2[nH]1`, the growth inhibition is reported as 14%. In the case of `O=[N+]([O-])c1csc([N+](=O)[O-])c1`, the growth inhibition is reported as 99% (active). In the case of `CCc1cc2c(cc1-c1csc(C/C(N)=N/O)n1)C(C)(C)CCC2(C)C`, the growth inhibition is reported as 93% (active). With `CCCCCCCC[N+](CCCC)(CCCC)CCCC` (tested in a mixture with another compound) the growth inhibition was 99% (active). With `CCC[CH2][Sn]([CH2]CCC)([S]C#N)[S]C#N` the growth inhibition was 96% (active).
